AmpC detergent = qHTS Inhibitors of AmpC Beta-Lactamase (assay with detergent). AmpC hydrolysis of nitrocefin, absorbance 480 nm, 0.01% Triton. Potency, µM (highest dose often 114 µM), for inactives: at the highest dose activity change, negative = inhibition, usual class: inhibitors. actives 0.041% (n = 370,000);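 also: 0% = no-compound wells and -100% = no-enzyme wells; nearly all actives have a fitted effect of over 25% in size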
Target sequence (P00811 whole entry, looked up): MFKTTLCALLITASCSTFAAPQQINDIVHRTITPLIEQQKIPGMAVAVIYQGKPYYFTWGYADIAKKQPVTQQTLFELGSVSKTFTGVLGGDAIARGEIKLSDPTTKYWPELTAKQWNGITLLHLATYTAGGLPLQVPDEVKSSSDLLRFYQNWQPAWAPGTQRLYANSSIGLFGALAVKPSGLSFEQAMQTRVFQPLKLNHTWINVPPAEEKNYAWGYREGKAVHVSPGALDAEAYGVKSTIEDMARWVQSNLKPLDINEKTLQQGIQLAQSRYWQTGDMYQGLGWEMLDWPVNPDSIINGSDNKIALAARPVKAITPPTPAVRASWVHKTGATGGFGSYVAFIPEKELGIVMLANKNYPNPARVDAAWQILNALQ
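AmpC (5.3 nM in the dispensed reagent) in 20 mM phosphate pH 7.0 with 0.01% (detergent screen) or 0.0001% Triton X-100 was preincubated with compounds for 15 min at room temperature. Nitrocefin was then added from an 800 uM solution, and hydrolysis was followed at 480 nm.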
Sm TGR inh = qHTS Assay for the Inhibitors of Schistosoma Mansoni Peroxiredoxins; Potency, µM (highest dose often 114 µM), without a hit: top-dose activity change, negative = inhibition, usual class: inhibitors; purified TGR, DTNB reduction, TNB absorbance 405 nm; actives 3% (n = 360,000); AID 485364, 2010; Schistosoma mansoni thioredoxin glutathione reductase (TGR), Q962Y6; also: % is scaled to controls: 0 for no effect and ±100 for the full control effect; nearly all actives have a fitted effect of over 60% in size
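TGR 20 nM + NADPH 100 uM (dispensed conc.), cpd preinc 15 min RT; start with NADPH (500 uM addition) then DTNB (15 mM addition). Kinetic TNB absorbance, 405 nm filter. Four-parameter Hill fit across titration.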
AmpC inh no detg = qHTS Inhibitors of AmpC Beta-Lactamase (assay without detergent); AmpC nitrocefin hydrolysis, absorbance 480 nm, 0.0001% Triton; Potency, µM (doses to about 57.1 µM), for the others: at the highest dose activity change, negative = inhibition, usual class: inhibitors; actives 0.52% (n = 330,000); AID 485341, 2010;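 also: plate controls were no compound for no effect and no enzyme for full effect; nearly all actives have a fitted effect of over 20% in size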
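20 mM phosphate pH 7.0 + 0.01% (detergent screen) or 0.0001% Triton X-100; 5.3 nM AmpC reagent; cpd preinc 15 min RT; nitrocefin (800 uM stock) to start; A480 q20 s × 4 min; Activity was normalised to no-enzyme and no-compound control wells.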
RE007 growth inh = qHTS Assay for Inhibitors of the HIV-1 protein Vpr. S. pombe RE007 Vpr strain, BacTiter-Glo ATP luminescence, 24 h. Potency, µM (highest dose often 92.2 µM), without a hit: at the top dose activity change, negative = less growth, most hits filed as inhibitors. actives 0.21% (n = 360,000); active = well fitted falling curve with a large enough effect; inconclusive = small, poorly fitted or top-dose-only effect; inactive = no such curve, though single readings can be large or run the other way; also: % is scaled to controls: 0 for no effect and ±100 for the full control effect; nearly all actives have a fitted effect of over 50% in size
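Fission yeast RE007 carrying one integrated HIV-1 vpr copy, seeded at OD 0.01 in PMG+AL medium with 23 nL pinned compound. Grown 24 h at 30 degrees; viability read by BacTiter-Glo luminescence after 5 min.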
TbPYK inhibitor = qHTS of Trypanosoma Brucei Inhibitors. pyruvate kinase (Trypanosoma brucei), Q57TT1. TbPYK enzyme, Kinase-Glo Plus ATP luminescence, 45 min. actives 0.12% (n = 410,000). Potency, µM (series often up to 76.8 µM), inactives show at the top dose activity, negative = inhibition, usual class: inhibitors; also: % is scaled to controls: 0 for no effect and ±100 for the full control effect; nearly all actives have a fitted effect of over 50% in size
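T. brucei PYK with substrate was exposed to pin-transferred compounds across a concentration series, then started with 130 uM ADP (final). After 45 min at room temperature, Kinase-Glo Plus luminescence was read, normalized and curve-fitted.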
SARS PLP yeast = qHTS of Yeast-based Assay for SARS-CoV PLP; S. cerevisiae expressing SARS-CoV PLpro, growth rescue; Potency, µM (highest dose often 32.9 µM), without a hit: at the highest dose activity, positive = growth rescue, most hits filed as activators; actives 0.19% (n = 330,000); AID 485353, 2010; calls by dose curve; also: 0% is about no effect; nearly all actives have a fitted effect of over 55% in size
The depositor's hits bear a star; ! = not confirmed by another sample; [ ] = another dose, or the depositor's remark. Only some compounds are listed: those with a hit (about 3.3% of all), similar ones and a draw of the others. Unless noted, calls follow the shape of the dose curve; as a rule, active = well fitted curve in the direction sought with a large enough effect; inconclusive = small, poorly fitted or top-dose-only effect, or another doubt; inactive = no such curve, though single readings can be large; an effect the other way counts as inactive or inconclusive. Potency is read from the fitted curve at half-maximal effect.

Screening CN(C)c1ccc(Nc2ncnc3sc4c(c23)CCCC4)cc1 returned AmpC detergent 23.7%, Sm TGR inh -2.3% and TbPYK inhibitor -15.1%.
CC1=C(C(=O)Nc2ccc(C)cc2C)C(c2ccc([N+](=O)[O-])cc2)n2ncc(C(=O)Nc3ccc(F)cc3)c2N1 (stereo not drawn) was read as AmpC detergent -3.4%, Sm TGR inh -1.8% and TbPYK inhibitor 3.8%.
`COc1ccc(C(C)=O)cc1COC(=O)c1ccc2c(c1)OCO2` gave AmpC detergent -11.0%, Sm TGR inh inconclusive, AmpC inh no detg -24.5%, RE007 growth inh -7.3%, TbPYK inhibitor -4.7% and SARS PLP yeast -7.1%.
`CCCOC(=O)/C(=C\C=C\c1ccco1)NC(=O)c1ccccc1` gave AmpC detergent 2.7%, Sm TGR inh 8.91µM*, AmpC inh no detg -48.1%, RE007 growth inh 4.6%, TbPYK inhibitor -2.6% and SARS PLP yeast -2.9%.
Screening O=C(NCc1ccc(/C=c2\sc3n(c2=O)CCN=3)o1)C(=O)Nc1ccccc1 returned AmpC detergent -5.3%, Sm TGR inh 35.5µM*, AmpC inh no detg -10.0% and SARS PLP yeast -0.1%.
For COC(=O)c1sccc1S(=O)(=O)N1CCN(c2ccc(C(C)=O)cc2)CC1 the results were AmpC detergent -4.3%, Sm TGR inh -9.4% and TbPYK inhibitor 3.5%.
Screening COc1cc(/C=C(/C#N)c2nc3ccccc3c(=O)[nH]2)ccc1O returned AmpC detergent 6.9%, Sm TGR inh 0.4%, AmpC inh no detg 28.2µM*, RE007 growth inh 4.6%, TbPYK inhibitor -0.8% and SARS PLP yeast 5.7%.
`O=C(Nc1ccc(F)cc1F)c1cc(-c2ccc(Cl)cc2)on1` gave AmpC detergent 4.8%, Sm TGR inh -3.6% and TbPYK inhibitor -3.7%.
Screening Fc1ccc(CSc2ccc(-c3ccco3)nn2)cc1 returned AmpC detergent -1.2%, Sm TGR inh 44.7µM*, AmpC inh no detg -29.4%, RE007 growth inh -16.6%, TbPYK inhibitor -1.6% and SARS PLP yeast 16.8%.
`COc1ccc(-c2cc(OC(=O)c3cccc(C)c3)c3c(C)oc(C)c3c(=O)c2)cc1` gave AmpC detergent 4.8%, Sm TGR inh 12.6µM* and TbPYK inhibitor -5.8%.
CCc1ccccc1N1CC23C=CC(O2)C(C(=O)OCC(C)C)C3C1=O (stereo not drawn) was read as AmpC detergent -6.5%, Sm TGR inh 3.1%, AmpC inh no detg 13.0%, RE007 growth inh 3.5%, TbPYK inhibitor -2.0% and SARS PLP yeast 3.3%.
COc1ccc(NC(=O)c2ccc(NC(=O)CCS(=O)(=O)c3cccs3)cc2)cc1OC was read as AmpC detergent 16.6%, Sm TGR inh 2.5% and TbPYK inhibitor -1.7%.
CCOC(=O)c1c(-c2ccc(C)o2)csc1NC(=O)CN1CCN(CC)CC1 was read as AmpC detergent inconclusive, Sm TGR inh 50.1µM*, AmpC inh no detg 45.5%, RE007 growth inh 3.8%, TbPYK inhibitor -26.4% and SARS PLP yeast 4.4%.
Screening CCCCN(C)CCNC(=O)c1cc(-c2ccc(Cl)s2)nc2ccccc12 returned AmpC detergent 6.7%, Sm TGR inh 2.1% and TbPYK inhibitor 2.1%.
O=C1CC(NNc2ccccc2)C(=O)N1c1ccccc1 (stereo not drawn) was read as AmpC detergent 1.3%, Sm TGR inh -4.0%, AmpC inh no detg -30.8%, RE007 growth inh 26.3%, TbPYK inhibitor -0.6% and SARS PLP yeast 11.6%.
For CCCN1C(=O)c2ccc(C(=O)NCc3ccco3)cc2C1=O the results were AmpC detergent 1.8%, Sm TGR inh 31.6µM*, AmpC inh no detg -32.6%, RE007 growth inh -8.7%, TbPYK inhibitor 0.3% and SARS PLP yeast -3.4%.
For C=C(C)C1CC=C(C)/C(=N/Nc2ccccc2[N+](=O)[O-])C1 (stereo not drawn) the results were AmpC detergent -3.9%, Sm TGR inh inconclusive, AmpC inh no detg -14.7%, RE007 growth inh -4.4%, TbPYK inhibitor -2.1% and SARS PLP yeast 14.9%.
For COc1ccc(NC(=O)C2CCC2)cc1S(=O)(=O)N1CCOCC1 the results were AmpC detergent -5.2%, Sm TGR inh -2.0%, AmpC inh no detg -20.3%, RE007 growth inh 3.2%, TbPYK inhibitor 4.0% and SARS PLP yeast -3.7%.
`O=C(CN1C(=O)S/C(=C\c2ccc(-c3cc(C(=O)O)ccc3Cl)o2)C1=O)Nc1ccc2c(c1)OCO2` gave AmpC detergent 79.4µM*, Sm TGR inh -24.4%, AmpC inh no detg -36.3% and SARS PLP yeast -8.2%.
For CC(C)c1ccc(NC(=O)c2cc(S(=O)(=O)N(C)C3CCCCC3)ccc2F)cc1 the results were AmpC detergent 10.4%, Sm TGR inh 9.7% and TbPYK inhibitor 9.2%.
`N#CC(=C=[N-])c1nc2ccccc2nc1-[n+]1cccc(NC(=O)c2cccs2)c1` gave AmpC detergent 4.1%, Sm TGR inh 39.8µM*, AmpC inh no detg -6.1%, RE007 growth inh -3.9%, TbPYK inhibitor -17.8% and SARS PLP yeast 0.3%.
Screening CCOC(=O)c1c(-c2ccc(C)o2)csc1NC(=O)CN(C)CC(=O)Nc1ccc(C)cc1 returned AmpC detergent -13.7%, Sm TGR inh inconclusive, AmpC inh no detg 11.1%, RE007 growth inh -8.4%, TbPYK inhibitor -5.9% and SARS PLP yeast -10.7%.
For CCc1ccc(NC(=O)c2ccc(Cn3nc(N4CCN(c5ccccc5)CC4)ccc3=O)o2)cc1 the results were AmpC detergent 2.3%, Sm TGR inh -5.6% and TbPYK inhibitor -3.5%.
Screening CC1(C)S[C@@H]2[C@H](NC(=O)[C@H](N)c3ccccc3)C(=O)N2[C@H]1C(=O)O returned AmpC detergent 44.7µM*, Sm TGR inh 1.4%, AmpC inh no detg 12.6µM*!, RE007 growth inh -9.7%[18.4 µM], TbPYK inhibitor 8.0% and SARS PLP yeast -14.5%.
For CCN1CCN(Cc2cc(OC)c(OC)cc2[N+](=O)[O-])CC1 the results were AmpC detergent -4.3%, Sm TGR inh 31.6µM*, AmpC inh no detg -2.8%, RE007 growth inh 4.8%, TbPYK inhibitor -1.4% and SARS PLP yeast 4.0%.
For COc1ccc(C(=O)Nc2ccc(-c3ccc(C)o3)cc2)cc1S(=O)(=O)N1CCOCC1 the results were AmpC detergent 5.7%, Sm TGR inh 50.1µM*, AmpC inh no detg 53.4%, RE007 growth inh -19.9%, TbPYK inhibitor -5.7% and SARS PLP yeast 11.1%.
For Cc1ccc(NC(=O)c2cnc(SCC(=O)N3CCCc4ccccc43)n(C)c2=O)cc1 the results were AmpC detergent 5.5%, Sm TGR inh inconclusive and TbPYK inhibitor 6.2%.

Screens: PubChem, National Center for Advancing Translational Sciences (NCATS)
